# Laboratory results published in PubChem BioAssay (NCATS).
# Inconclusive results are not listed. Active and inactive are the calls of the source. Calls come from the whole dose curve.
# Biological target: Vitamin D3 receptor (Homo sapiens) (UniProt P11473)
# Assay: qHTS assay for small molecule agonists of vitamin D receptor signaling (AID 588543)
# Settings: HEK293T VDR-UAS-bla, beta-lactamase ratio, 16 h; series mostly up to 76.8 µM; activation: at the top concentration
# Excerpt: NIH Chemical Genomics Center [NCGC]
# U.S. Environmental Protection Agency [EPA]
# National Institutes of Environmental Health Sciences [NIEHS]
# National Toxicology Program [NTP]
# The Vitamin D receptor (VDR) is a member of nuclear hormone receptor superfamily and it plays a critical role in calcium homeostasis and bone metabolism. It plays a role in inducing cell differentiation, inhibiting cell growth and in thrombogenicity. So, VDR that mediates these effects represents a pharmacological target in prevention and treatment of hyperproliferative malignancies, such as cancer and psoriasis, cardiovascular, immunological, inflammatory and renal diseases etc.
# NCGC Assay Protocol Summary
# Using a beta-lactamase reporter-gene under control of Vitamin D receptor (VDR) response element, a cell-based assay [GeneBLAzer (VDR -UAS-bla assay developed by Invitrogen] was used to measure VDR ligands signaling. GeneBLAzer VDR -UAS-bla HEK293T cells were used with assay medium containing 2% charcoal-stripped FBS. The assay was performed in clear bottom black Greiner 1536-well plates. 1-alpha,25-Dihydroxy vitaminD3 was used as a positive control in the screen. Library compounds were measured for their ability to stimulate the reporter gene activity. Compounds were screened in a titration series in 1536-well format. The fluorescence intensity (405 nm excitation, 460/530 nm emission) was measured using an EnVision plate reader. Data was normalized relative to 1-alpha,25-Dihydroxy vitaminD3 control (50 nM, 100%) and DMSO only wells (basal, 0%). Concentration-response titration points for each compound were fitted to the Hill equation yielding concentrations of half-maximal stimulation (EC50) and maximal response (efficacy) values.
# qHTS protocol for VDR beta-lactamase assay in agonist mode
# [Step] [Parameter] [Value] [Description]
# 1. Reagent; 6 uL; 2000 cells/well
# 2. Incubation; 37 C for 5 hrs
# 4. Controls (1-alpha,25-Dihydroxy vitaminD3); 23 nL,
# - Final concentrations of 50 nM and 15 nM in two columns
# 5. Incubation; 37 C for 16 hrs
# 6. Detection reagent; 1 uL of CCF4-dye
# 7. Incubation; RT for 2 hrs
# 8. Detection; Fluorescence; Envision plate reader
# Vitamin D3 receptor (Homo sapiens), sequence (P11473 whole entry, looked up): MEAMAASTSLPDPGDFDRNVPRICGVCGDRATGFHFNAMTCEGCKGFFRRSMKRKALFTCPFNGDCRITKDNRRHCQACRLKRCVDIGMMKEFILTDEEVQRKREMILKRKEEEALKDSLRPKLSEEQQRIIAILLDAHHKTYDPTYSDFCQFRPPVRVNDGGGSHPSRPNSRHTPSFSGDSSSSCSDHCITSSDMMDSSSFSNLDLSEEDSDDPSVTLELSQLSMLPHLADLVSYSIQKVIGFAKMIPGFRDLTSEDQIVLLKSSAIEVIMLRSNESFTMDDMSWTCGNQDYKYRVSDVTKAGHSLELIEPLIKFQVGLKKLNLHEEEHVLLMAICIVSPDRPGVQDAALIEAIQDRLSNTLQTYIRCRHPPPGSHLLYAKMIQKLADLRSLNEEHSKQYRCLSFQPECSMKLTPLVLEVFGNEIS
SMILES,activation,outcome
CCc1cc(C(N)=S)ccn1,-1.12% (inactive),–
Cc1ccnc2c1NC(=O)c1cccnc1N2C1CC1,1.25% (inactive),–
COc1ccc2cc3[n+](cc2c1OC)CCc1cc2c(cc1-3)OCO2,2.91% (inactive),–
OC(Cn1cncn1)(Cn1cncn1)c1ccc(F)cc1F,0.845% (inactive),–
S=P(N1CC1)(N1CC1)N1CC1,-1.76% (inactive),–
Cc1nnc(NS(=O)(=O)c2ccc(N)cc2)s1,5.2% (inactive),–
N=C(N)c1ccc(OCCCCCOc2ccc(C(=N)N)cc2)cc1,–,inactive
CC[C@H](C)C(=O)O[C@H]1C[C@@H](C)C=C2C=C[C@H](C)[C@H](CC[C@@H]3C[C@@H](O)CC(=O)O3)[C@H]21,-3.78% (inactive),–
CC(=O)CC(c1ccccc1)c1c(O)c2ccccc2oc1=O (centres undefined),-1.48% (inactive),–
CC(=O)[C@H]1CC[C@H]2[C@@H]3CCC4=CC(=O)CC[C@]4(C)[C@H]3CC[C@]12C,–,inactive
CN(C)c1ccc(C(=C2C=CC(=[N+](C)C)C=C2)c2ccc(N(C)C)cc2)cc1,–,inactive
NNC(=O)c1ccncc1,-0.253% (inactive),–
C[C@]12C=CC(=O)C=C1CC[C@@H]1[C@@H]2C(=O)C[C@@]2(C)[C@H]1CC[C@]2(O)C(=O)CO,-0.852% (inactive),–
Cc1cc(NS(=O)(=O)c2ccc(N)cc2)no1,-1.53% (inactive),–
